# Out of some 63,000 compounds screened, about 1,100 (1.7%) were called active. Many of the other results were omitted from the sample, so actives are more common in it than they were. Entries with a potency or affinity are not part of this list. Values without a mark were called inactive.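 Rule for the calls: active = compounds whose percent cytotoxicity in the single-dose primary screen, scaled between solvent and toxic-drug controls, exceeds 50; inactive = the rest.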
# Assay: cytotoxicity in KRAS-transformed pancreatic duct cells, primary screen, cell-based, fluorescence, HTS (AID 431);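 note: 0% = DMSO solvent wells and 100% = doxorubicin-treated wells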
# Settings: HPDE-C7K KRASV12 cells, Alamar Blue viability, 48 h; at 10 µM; hits give high values
row,Structure (SMILES),cytotoxicity
1,COc1nc(-c2ccccc2)ccc1-c1noc(-c2ccco2)n1,-3%
2,CCOC(=O)CSC1=C(C#N)C(c2sccc2C)CC(=O)N1 (centres undefined),52% (active)
3,COc1ccc(N2CCN(CC(=O)Nc3nc4c(s3)CC(C)CC4)CC2)cc1 (centres undefined),32.4%
4,CN(C)S(=O)(=O)c1ccc(-c2ccccc2)cc1,-6.1%
5,COC(=O)c1ccc(OCC(=O)c2ccc(O)cc2O)cc1,0.1%
6,CC1CCN(c2nc(-c3ccc(F)cc3)cc(C(F)(F)F)n2)CC1,-19.1%
7,CCC(C)N(C(=O)COC(=O)Cc1n[nH]c(=O)c2ccccc12)C1CCS(=O)(=O)C1 (centres undefined),-29.5%
8,CN1CC2(Cc3c1ccc1ccccc31)C(=O)OC(C)(C)OC2=O,64.4% (active)
9,COc1cccc(NS(=O)(=O)c2ccc3[nH]cc(C(=O)NCCN4CCOCC4)c(=O)c3c2)c1,-12.6%
10,CCOC(=O)c1ccc(NC(=O)CCc2nc(-c3ccc(Cl)cc3)no2)cc1,0.1%
11,CC(C)CNC(=O)c1c(N)n(/N=C/c2ccccn2)c2nc3ccccc3nc12,1.7%
12,CCn1c(CNc2nc(-c3ccccc3)cs2)nnc1SCC(=O)NCc1ccco1,-32.7%
13,Cc1cccc(Cn2c(SCCN3CCCCC3)nc3c2c(=O)[nH]c(=O)n3C)c1,-3.8%
14,Cc1cc(NC(=O)C23CCC(C)(C(=O)O2)C3(C)C)no1 (centres undefined),1.7%
15,CC1CC(=O)N(Cc2ccccc2)c2ccccc2N1C=O (centres undefined),7.1%
16,Cc1ccccc1OCC(O)Cn1c(N2CCN(c3ccccc3)CC2)nc2c1c(=O)[nH]c(=O)n2C (centres undefined),78.8% (active)
17,CC1=CC(C)C2C(=O)N(CCC[N+](C)(C)C)C(=O)C2C1 (centres undefined),14.9%
18,CCCc1cc(=O)n2[nH]c(-c3cc(OC)c(OC)c(OC)c3)nc2n1,-9.7%
19,CCOC(=O)c1cnn2c(C)cc(-c3ccc(F)cc3)nc12,-18.9%
20,CCN1CCN(Cc2cc(=O)oc3cc(C)cc(C)c23)CC1,7.2%
21,Cc1cc(C)c2[nH]c(=O)c(CN(Cc3ccco3)C(=O)C3CCCO3)cc2c1 (centres undefined),-35.5%
22,CCOC(=O)C1CCN(S(=O)(=O)c2ccc3c(c2)CCCN3C(C)=O)CC1,-5.4%
23,Cc1ccc2c(c1)C(c1ccccc1)N(C(=O)c1ccc(Br)o1)CC(=O)N2 (centres undefined),-13.7%
24,CCOc1ccc(-c2cc(C(=O)N3CCN(C)CC3)c3ccccc3n2)cc1,-12.4%
25,Cn1cc(/C=N/n2cnc3scc(-c4ccccc4)c3c2=O)c2ccccc21,48.5%

row,Structure (SMILES),cytotoxicity
1,Oc1ccccc1-c1cc(-c2ccccc2Cl)[nH]n1,15.9%
2,CC(C)(C)NC(=O)c1ccc2nccnc2c1,12.3%
3,CCCCN(CC)S(=O)(=O)c1ccc(C(=O)Nc2nnc(-c3cccs3)o2)cc1,52.7% (active)
4,O=C(O)CSc1nnc(-c2ccccc2)o1,19.6%
5,COC(=O)c1c(F)c(F)c(N2CCOCC2)c(F)c1F,-3.4%
6,COc1ccc(C2C(C#N)=C(C)NC3=C2C(=O)c2ccccc23)cc1 (centres undefined),53.8% (active)
7,COc1cccc(OC)c1-c1nn2c(-c3cc(-c4ccccc4)n[nH]3)nnc2s1,58.4% (active)
8,CCn1c(SCC(=O)Nc2oc(-c3ccccc3)c(-c3ccccc3)c2C#N)nnc1-c1ccco1,29.1%
9,O=C(NCc1cccs1)c1noc2c1CCCC2,5.2%
10,CCOCCOC(=O)c1[nH]c2c(c1C)C(=O)CC(c1ccc(N(C)C)cc1)C2 (centres undefined),5.2%
11,CC1(C)CC(=O)C2=C(C1)OC(N)=C(C#N)C2c1cccc(OC(=O)c2ccco2)c1 (centres undefined),-2.4%
12,Cc1cc(C)c2c(CN3CCN(C/C=C/c4ccccc4)CC3)cc(=O)oc2c1,72.7% (active)
13,O=C(Nc1ncnc2sc3c(c12)CCCCC3)c1ccco1,7.3%
14,Cc1cccc(S(=O)(=O)c2c(N)n(/N=C/c3cccnc3)c3nc4ccccc4nc23)c1,23.4%
15,OCCNCc1ccc(OC2CCCC2)cc1,5.4%
16,Cc1ccc(C(=O)c2coc3ccc(O)c(CN4CCN(C)CC4)c23)cc1,-9%
17,COc1cccc(C2=CC(c3cccc(OC)c3OC(F)F)n3nnnc3N2)c1 (centres undefined),-13.8%
18,O=C(CCC(=O)N(c1ccccc1)C(C(=O)NC1CCCC1)c1ccncc1)Nc1cccnc1 (centres undefined),-0.5%
19,CCOC(=O)C1=C(CSc2nc(-c3ccncc3)ccc2C#N)OC(N)=C(C#N)C1c1cccnc1 (centres undefined),20%
20,N#C/C(=C\c1ccco1)Sc1nc2ccccc2s1,43.6%
21,Cc1cccc(S(=O)(=O)c2c(N)n(/N=C/c3ccco3)c3nc4ccccc4nc23)c1,17.6%
22,COC(=O)c1ccc(OC(=O)c2ccccn2)cc1,-2%
23,Cc1nc2ccccn2c(=O)c1CCN1CCC(C(=O)c2ccc(F)cc2)CC1,10.8%
24,O=C(c1ccccc1F)N1CCN(c2cccc(C(F)(F)F)c2)CC1,-5.2%
25,CCOC(=O)C1CCCN(C(=O)c2ccc(CS(=O)(=O)Cc3ccccc3C)o2)C1 (centres undefined),16.4%

row,Structure (SMILES),cytotoxicity
1,O=C(CC1Sc2ccccc2NC1=O)Nc1cccc(C(=O)O)c1 (centres undefined),2.1%
2,NS(=O)(=O)c1ccc(Nc2nc(-c3ccc(O)cc3)cs2)cc1,32.7%
3,CCc1nnc(NC(=O)c2c(O)c3cccc4c3n(c2=O)CC4)s1,50% (active)
4,Cc1ccc(CNC(=O)C2CCN(S(=O)(=O)c3cccs3)CC2)o1,-10.5%
5,CCc1ccc2c(c1)C(C)=CC(C)(C)N2,-4.3%
6,Cc1occc1-c1nc(-c2ccccn2)no1,-13.5%
7,Cc1ccc(O)c(-c2cc(C(=O)Nc3ccc(S(=O)(=O)N4CC(C)OC(C)C4)cc3)[nH]n2)c1 (centres undefined),-13.4%
8,CCc1ccc2oc(-c3cc(N)ccc3O)nc2c1,7.1%
9,O=C(O)c1ccc(N2CCCCC2)cc1,-1.2%
10,CSc1nc(SCC(=O)NCc2ccco2)c2c3c(sc2n1)CN(C)CC3,4.2%
11,CCn1c2ccccc2c2cc(NC(=O)CSc3nnnn3-c3ccccc3)ccc21,5.6%
12,COc1ccc(OC)c(Nc2nc(N)nc(-c3cc4ccccc4o3)n2)c1,1.5%
13,O=C1CC(c2ccccc2)n2nc(N3C(=O)CCC3=O)nc2N1 (centres undefined),2.8%
14,CCOC(=O)c1ccccc1NC(=O)c1ccccc1SC,21.6%
15,Nc1c(N2CCN(c3ccccc3)CC2)c2ccccc2oc1=O,-3.7%
16,COc1ccc(NC(=O)C2CCCN(S(=O)(=O)c3cnc[nH]3)C2)cc1 (centres undefined),-5.3%
17,COc1ccc(C2C3=C(CC(c4ccco4)CC3=O)Nc3ccccc3N2C(C)=O)cc1 (centres undefined),-5.9%
18,O=C(Nc1ccccc1Cl)N1CCN(c2ccc3nnc(-c4ccc(F)cc4)n3n2)CC1,19.5%
19,O=C(CN1C(=O)CCSc2ccccc21)Nc1ccccc1,-22.3%
20,O=C(Nc1ccccc1C(=O)N1CCCCCC1)c1cccc(S(=O)(=O)N2CCOCC2)c1,6.4%
21,CN1CCN(C(c2cccnc2)c2ccc3cccnc3c2O)CC1 (centres undefined),-15.1%
22,CC(=O)Nc1cccc(OCC(O)Cn2cnc3ccccc32)c1 (centres undefined),3.6%
23,C=C(C)COc1ccc(-c2n[nH]c(C)c2Oc2ccccc2OC)c(O)c1,66.1% (active)
24,Cc1ccccc1S(=O)(=O)Cc1ccc(C(=O)N2CCN(c3ncccn3)CC2)o1,-21.5%
25,O=C(COc1ccc(Cl)cc1Cl)NCCCn1ccnc1,1.3%

row,Structure (SMILES),cytotoxicity
1,O=[n+]1c2c(n([O-])c3cc(F)ccc31)CCCC2,0.3%
2,CC(C)c1nnc(NC(=O)CCS(=O)(=O)c2nc(-c3cccs3)cc(C(F)(F)F)n2)s1,43.6%
3,CN(C)c1ccc(-c2nn3c(-c4cccnc4)nnc3s2)cc1,-11.9%
4,CCOc1ccc(-c2nnn(CC(=O)NCc3ccco3)n2)cc1,0.2%
5,Cc1ccc(S(=O)(=O)CCC(=O)OCC(=O)Nc2cc(C)on2)cc1,-22.1%
6,CCc1ccc(OCC(=O)NCc2ccco2)c(Br)c1,-5.8%
7,CS(=O)(=O)c1ccc2nc(NC(=O)Cc3ccccc3)sc2c1,2.6%
8,CCOc1ccc(N2Cc3ncccc3C2=O)cc1,-0.1%
9,CCn1c(=N)c(C(=O)NCc2cccnc2)cc2c(=O)n3cccc(C)c3nc21,1.8%
10,Cc1cccc(NC(=O)c2cc3n(n2)C(C(F)(F)F)CC(c2ccc4c(c2)OCO4)N3)c1 (centres undefined),75.8% (active)
11,COC(=O)c1sccc1NC(=O)c1ccncc1,5.9%
12,Cc1cc(C)n(-c2nnc(C)n2/N=C/c2cc(Br)ccc2OCc2ccccc2)n1,65.2% (active)
13,Cc1ccc(C2(C(F)(F)F)NC(=O)N3CCN=C3S2)cc1 (centres undefined),76.6% (active)
14,CCOC(=O)C1C2C=CC3(CN(Cc4cccs4)C(=O)C13)O2 (centres undefined),4.9%
15,O=c1[nH]c2cc3c(cc2cc1CN(CCc1ccccc1)Cc1nnnn1C1CCCC1)OCCO3,-11.1%
16,CC(=O)c1ccc(C(=O)Nc2nnc(-c3ccc(Cl)cc3)o2)cc1,44.7%
17,CC(NS(=O)(=O)c1ccc(F)cc1)C(c1cccs1)N1CCN(C)CC1 (centres undefined),-12.3%
18,COc1ccc(-c2oc3ncnc(NCCN4CCOCC4)c3c2-c2ccc(OC)cc2)cc1,4%
19,Cc1cccc(N2CCN(C(=O)COc3cc(=O)n(C)c4ccccc34)CC2C)c1 (centres undefined),-5.4%
20,Cc1ccc2[nH]c(=O)c(CN(Cc3ccc4c(c3)OCO4)Cc3nnnn3C3CCCC3)cc2c1,-0.4%
21,C[C@]12CC[C@@H]3c4ccc(O)cc4CC[C@H]3[C@@H]1CC[C@@H]2OC(=O)CCC(=O)O,-1.7%
22,COc1ccc(-c2nnnn2CCc2ccccc2)cc1,-2.2%
23,c1ccc(Cn2nnnc2CN2CCN(Cc3ccc4c(c3)OCO4)CC2)cc1,-0.4%
24,CC1=C(C(=O)OC(C)C)C(c2cccs2)N2C(=O)CCSC2=N1 (centres undefined),10.1%
